Source: PubChem BioAssay
KB-3-1 tox – kills parental KB-3-1 adenocarcinoma cells; KB-3-1 viability, CellTiter-Glo ATP luminescence, 72 h; Potency, µM (doses to about 46.1 µM), actives largely listed as cytotoxic; hit rate 1.4% among 400,000; AID 1347075; note: nearly all actives have a fitted effect of over 60% in size
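KB-3-1 parental drug-naive adenocarcinoma cells in DMEM/10% FBS, incubated 72 h at 37 C with pin-transferred compounds across a concentration series. Viability by CellTiter-Glo luminescence; concentration-response curves fitted after normalization.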
DRD3 antagonist – antagonists of human D3 dopamine receptor; P35462; D3R cells, DiscoveRx beta-arrestin luminescence, antagonist mode; active compounds read low; max response, negative = inhibition, %; hit rate 2.5% among 360,000; in the data active = max response below about -50%; inconclusive = no clear call, values can overlap the other calls
Target sequence (P35462 whole entry, looked up): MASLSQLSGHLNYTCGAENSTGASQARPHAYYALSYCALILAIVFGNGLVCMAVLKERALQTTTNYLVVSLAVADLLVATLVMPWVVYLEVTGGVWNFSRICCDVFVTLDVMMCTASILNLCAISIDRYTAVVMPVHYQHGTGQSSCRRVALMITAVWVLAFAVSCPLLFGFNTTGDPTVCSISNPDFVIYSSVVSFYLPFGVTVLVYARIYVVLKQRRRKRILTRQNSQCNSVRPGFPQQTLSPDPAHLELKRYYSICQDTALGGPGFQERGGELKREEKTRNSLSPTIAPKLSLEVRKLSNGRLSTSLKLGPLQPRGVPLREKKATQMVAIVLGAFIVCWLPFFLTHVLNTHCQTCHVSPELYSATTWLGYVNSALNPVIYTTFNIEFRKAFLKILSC
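Cells expressing the human receptor were seeded at 1500 cells/well, incubated overnight at 37 degrees C in 5% CO2, then exposed to library compounds with dopamine controls for 90 minutes at 37 degrees C before luminescent detection.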
MCF10A rereplic – DNA re-replication induction in MCF 10a cells; MCF 10A DNA re-replication, Hoechst nuclear intensity, 48 h; Potency, µM (highest dose often 46.1 µM), most hits filed as activators; hit rate 2.9% among 350,000; AID 624296; note: nearly all actives have a fitted effect of over 50% in size
SW480 rerep – induces DNA re-replication in SW480 colon adenocarcinoma cells. AID 624297. SW480 DNA re-replication, Hoechst DNA content imaging, 48 h. Potency, µM (highest dose often 46.1 µM), actives largely listed as activators. hit rate 1.8% among 340,000; note: nearly all actives have a fitted effect of over 55% in size
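Compounds, transferred as 23 nL by pin tool, were incubated with cells for 48 hr; DNA content per nucleus was then quantified by Hoechst staining and fluorescence plate imaging.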
DRD3 agonist – D3 dopamine receptor (human) agonism; max activation, %; hit rate 0.58% among 410,000; D3R DiscoveRx beta-arrestin cells, luminescence, 90 min; AID 652048; in the data active = max activation above about 30%
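Agonist mode: compounds and dopamine controls were applied to plated cells for 90 min at 37 degrees C after an overnight attachment at 1500 cells/well. Luminescent read-out followed 30 - 60 minutes at room temperature with DiscoveRx detection reagent.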
KB-V1 cytotox – KB-V1 MDR subline cytotoxicity; KB-V1 MDR cells viability, CellTiter-Glo, 72 h; hit rate 3.4% among 400,000; AID 1347076; Potency, µM (highest dose often 46.1 µM), usual class: cytotoxic; note: nearly all actives have a fitted effect of over 60% in size
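Readout: CellTiter-Glo luminescence, 10 min after addition. Cells: KB-V1 MDR subline, 72 h at 37 degrees C with compound. Analysis: corrected, normalized data fitted to concentration-effect curves.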
A number is an active result; - = inactive; ? = inconclusive; . = not tested or not shown; ! = not active in a repeat. Rows were chosen to be rich in hits. Some 8.9% of all compounds tested hit in one or more screens of this group. Unless noted, calls come from the whole dose curve; as a rule, active = well fitted curve in the direction sought with a large enough effect; inconclusive = small, poorly fitted or top-dose-only effect, or another doubt; inactive = no such curve, though single readings can be large; an effect the other way counts as inactive or inconclusive.

SMILES	KB-3-1 tox	DRD3 antagonist	MCF10A rereplic	SW480 rerep	DRD3 agonist	KB-V1 cytotox
CCOc1ccc(NC(=O)CN(C)C(=O)c2ccc(N3CCCC3)c([N+](=O)[O-])c2)cc1OCC	-	-60	-	-	-	-
CCOC(=O)c1ccc(NC(=S)NNC(C)(C)C)cc1	-	-58.1	-	?	-	-
Cc1noc2ncnc(Sc3ccc(Br)cc3)c12	?	-	13µM	-	-	-
CCOC(=O)c1oc2ccccc2c1NC(=O)COc1cccc(OC)c1	-	-	-	-	-	-
COc1ccc(/C=N/Nc2nncc3ccccc23)cc1	?	-	-	-	-	?
COC[C@H](c1ccc(C(F)(F)F)cc1)N1CCN(C2(C)CCN(C(=O)c3c(C)ncnc3C)CC2)C[C@H]1C	.	.	.	.	-	.
COc1ccc(C=NNc2ccc([N+](=O)[O-])cn2)cc1	-	-	-	-	-	-
N=c1oc2cc(O)ccc2cc1C(=O)Nc1ccc(Br)cc1	23µM	-	5.2µM	1.6µM	-	18µM
CCOC(=O)N1CCN(C(=O)CN(c2ccccc2)S(C)(=O)=O)CC1	-	-	-	-	-	-
CN(C)c1ccc(NC(=S)c2ccc3ccccc3n2)cc1	-	-50.8	-	-	-	-
CCCN1C(=O)C(=O)N(CC(=O)c2cc(C)n(C3CC3)c2C)C1=O	?	-	-	-	-	20.6µM
O=C(c1ccc(S(=O)(=O)Nc2cccc(C(F)(F)F)c2)cc1)N1CCN(c2ccccc2O)CC1	?	-	?	-	-	20.6µM
CCOC(=O)/C(=C\c1ccc(C)cc1)NC(=O)c1ccccc1	-	-	-	-	-	-
Cc1ccc(-n2nc(C)c(NC(=O)CCl)c2C)cc1C	9.2µM	-	-	?	-	16µM
COc1ccc(/C=C/c2ccc3ccccc3[n+]2C)cc1OC	10µM!	-	-	-	-	-
Cc1cccc(NC(NC(=O)Cc2ccccc2)C(Cl)(Cl)Cl)c1 (stereo unspecified)	?	-	-	-	-	?
CCN(CC)CCCNC(=O)c1ccc2c(c1)sc1nc(-c3ccc(C)cc3)cn12	16µM	.	.	.	-	?
O=C(O)c1cc(O)c2c(c1)[C@@H]([C@H]1c3cc(C(=O)O)cc(O)c3C(=O)c3c(O[C@@H]4O[C@H](CO)[C@@H](O)[C@H](O)[C@H]4O)cccc31)c1cccc(O[C@@H]3O[C@H](CO)[C@@H](O)[C@H](O)[C@H]3O)c1C2=O	-	-50	-	-	-	-
Cc1nnc2c(Nc3cccc(O)c3)nc3ccccc3n12	-	.	.	.	-	-
Cc1ccccc1C(=O)NNc1ncnc2c1cnn2-c1cccc(Cl)c1	-	.	.	.	-	-
COc1ccc(C)c(-n2c(=O)n(Cc3ccccc3)c(=O)c3[nH]cnc32)c1	-	-97	-	-	-	-
CC[C@@H](C)[C@@H]1CN([C@@H](C)CN2CCC[C@H]2CN2C(N)=NC[C@@H]2Cc2ccccc2)C(=N)N1CCCC1CCCC1	-	-	-	-	-	-
CSCCC1NC2(C(=O)Nc3c(Cl)cccc32)[C@@H]2C(=O)N(C3CCCC3)C(=O)[C@H]12 (stereo partly specified)	-	-	-	-	-	-
COc1ccc(-c2nc3ccccc3s2)cc1NC(=O)c1ccccc1OC	-	.	.	.	-	-
O=C(/C=C/c1ccc2c(c1)OCO2)Nc1nc(-c2ccc(F)cc2F)cs1	.	.	-	-	.	.
SMILES	KB-3-1 tox	DRD3 antagonist	MCF10A rereplic	SW480 rerep	DRD3 agonist	KB-V1 cytotox
CCOc1ccc(CNC(=S)N/N=C/c2ccc(OC)c(OC)c2)cc1	-	-	-	-	-	16µM
COc1cc(-c2ccc3ncnc(NCC4CCCO4)c3c2)cc(OC)c1OC (stereo unspecified)	-	.	.	.	.	-
CCCc1cc(=O)[nH]c(SCc2nc3ccccc3s2)n1	-	-	-	-	43	?
CCOCc1c(C(=O)N2CCN(CC(=O)Nc3ccc(F)cc3)CC2)oc2ccccc12	-	-	?	-	-	?
COc1ccc(CCNC(=O)c2c(C)oc3ncn(C)c(=O)c23)c(OC)c1	-	.	.	.	-	-
CCOC(=O)c1c(NC(NC(=O)C(C)C)C(Cl)(Cl)Cl)sc2c1CCC2 (stereo unspecified)	?	-	23µM	?	-	23µM
